# How the values were obtained:
# Test in all cases: SPOT peptide array binding signal intensity (averaged, normalized) (arbitrary units (background-subtracted, floor 0; scale differs between SH3 domains)); higher = stronger binding of the SH3 domain to the peptide
# CaNbp2 = molecular target: CaNbp2
# Method in brief: (§1)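 Spot intensities were captured after detection with anti-GST antibody, an HRP-linked anti-mouse secondary and luminol, and quantified with Genespotter. The probes were GST-fused SH3 domains from four yeast species, produced in E. coli BL21(DE3), purified on glutathione Sepharose and incubated at 10 μg/ml overnight at 4°C on cellulose-bound synthetic 15-mer peptides with cysteines replaced by serines. Binding signal is the normalized, background-subtracted spot intensity averaged over replicates, and its arbitrary units differ between domains.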
# CaRvs167 = molecular target: CaRvs167
# Method in brief: as §1
# CaRvs167-3 = molecular target: CaRvs167-3
# Method in brief: as §1
# CaSho1 = molecular target: CaSho1
# Method in brief: as §1
# CaSla1-D1-D2 = molecular target: CaSla1-D1-D2
# Method in brief: as §1
# CaSla1-D3 = molecular target: CaSla1-D3
# Method in brief: as §1
# ScAbp1 = molecular target: ScAbp1
# Method in brief: as §1
# ScBbc1 = molecular target: ScBbc1
# Method in brief: as §1
# ScBem1-D1 = molecular target: ScBem1-D1
# Method in brief: as §1
# ScBzz1-D1 = molecular target: ScBzz1-D1
# Method in brief: as §1
# ScBzz1-D2 = molecular target: ScBzz1-D2
# Method in brief: as §1
# ScCyk3 = molecular target: ScCyk3
# Method in brief: as §1
# ScFus1 = molecular target: ScFus1
# Method in brief: as §1
# ScHof1 = molecular target: ScHof1
# Method in brief: as §1
# ScHse1 = molecular target: ScHse1
# Method in brief: as §1
# ScLsb1 = molecular target: ScLsb1
# Method in brief: as §1
# ScLsb2 = molecular target: ScLsb2
# Method in brief: as §1
# ScLsb3 = molecular target: ScLsb3
# Method in brief: as §1
# ScLsb4 = molecular target: ScLsb4
# Method in brief: as §1
# ScMyo3 = molecular target: ScMyo3
# Method in brief: as §1
# ScMyo5 = molecular target: ScMyo5
# Method in brief: as §1
# ScNbp2 = molecular target: ScNbp2
# Method in brief: as §1
# ScPex13 = molecular target: ScPex13
# Method in brief: as §1
# ScRvs167 = molecular target: ScRvs167
# Method in brief: as §1
# ScSho1 = molecular target: ScSho1
# Method in brief: as §1
# ScSla1-D1-D2 = molecular target: ScSla1-D1-D2
# Method in brief: as §1
# ScSla1-D3 = molecular target: ScSla1-D3
# Method in brief: as §1
# SpAbp1-D1 = molecular target: SpAbp1-D1
# Method in brief: as §1
# SpBbc1 = molecular target: SpBbc1
# Method in brief: as §1
# SpBzz1-D1 = molecular target: SpBzz1-D1
# Method in brief: as §1
# SpBzz1-D2 = molecular target: SpBzz1-D2
# Method in brief: as §1
# SpCyk3 = molecular target: SpCyk3
# Method in brief: as §1
# SpHof1 = molecular target: SpHof1
# Method in brief: as §1
# SpHof1-2 = molecular target: SpHof1-2
# Method in brief: as §1
# SpHof1-3 = molecular target: SpHof1-3
# Method in brief: as §1
# SpHse1 = molecular target: SpHse1
# Method in brief: as §1
# SpLsb1 = molecular target: SpLsb1
# Method in brief: as §1
# SpLsb4 = molecular target: SpLsb4
# Method in brief: as §1
# SpMyo1 = molecular target: SpMyo1
# Method in brief: as §1
# SpNbp2 = molecular target: SpNbp2
# Method in brief: as §1
# SpPex13 = molecular target: SpPex13
# Method in brief: as §1
# SpRvs167 = molecular target: SpRvs167
# Method in brief: as §1
# SpSla1-D1-D2 = molecular target: SpSla1-D1-D2
# Method in brief: as §1
# SpSla1-D3 = molecular target: SpSla1-D3
# Method in brief: as §1
# AgAbp1 = molecular target: AgAbp1
# Method in brief: as §1
# AgBbc1 = molecular target: AgBbc1
# Method in brief: as §1
# AgBem1-D1 = molecular target: AgBem1-D1
# Method in brief: as §1
# AgBzz1-D1 = molecular target: AgBzz1-D1
# Method in brief: as §1
# AgBzz1-D2 = molecular target: AgBzz1-D2
# Method in brief: as §1
# AgCyk3 = molecular target: AgCyk3
# Method in brief: as §1
# AgFus1 = molecular target: AgFus1
# Method in brief: as §1
# AgHof1 = molecular target: AgHof1
# Method in brief: as §1
# AgHse1 = molecular target: AgHse1
# Method in brief: as §1
# AgLsb1 = molecular target: AgLsb1
# Method in brief: as §1
# AgLsb4 = molecular target: AgLsb4
# Method in brief: as §1
# AgMyo5 = molecular target: AgMyo5
# Method in brief: as §1
# AgNbp2 = molecular target: AgNbp2
# Method in brief: as §1
# AgRvs167 = molecular target: AgRvs167
# Method in brief: as §1
# AgSho1 = molecular target: AgSho1
# Method in brief: as §1
# AgSla1-D1-D2 = molecular target: AgSla1-D1-D2
# Method in brief: as §1
# AgSla1-D3 = molecular target: AgSla1-D3
# Method in brief: as §1
# CaAbp1-D1 = molecular target: CaAbp1-D1
# Method in brief: as §1
# CaAbp1-D2 = molecular target: CaAbp1-D2
# Method in brief: as §1
# CaBbc1 = molecular target: CaBbc1
# Method in brief: as §1
# CaBem1-D1 = molecular target: CaBem1-D1
# Method in brief: as §1
# CaBzz1-D1 = molecular target: CaBzz1-D1
# Method in brief: as §1
# CaBzz1-D2 = molecular target: CaBzz1-D2
# Method in brief: as §1
# CaCyk3 = molecular target: CaCyk3
# Method in brief: as §1
# CaFus1 = molecular target: CaFus1
# Method in brief: as §1
# CaHof1 = molecular target: CaHof1
# Method in brief: as §1
# CaHse1 = molecular target: CaHse1
# Method in brief: as §1
# CaLsb1 = molecular target: CaLsb1
# Method in brief: as §1
# CaLsb4 = molecular target: CaLsb4
# Method in brief: as §1
# CaMyo5 = molecular target: CaMyo5
# Method in brief: as §1
binder,measurement,setting,value
KRRTSLFPWLHKPGI,SPOT peptide array binding signal intensity,CaNbp2,402
same,SPOT peptide array binding signal intensity,CaRvs167,5.67
same,SPOT peptide array binding signal intensity,CaRvs167-3,34.2
same,SPOT peptide array binding signal intensity,CaSho1,664
same,SPOT peptide array binding signal intensity,CaSla1-D1-D2,5.5
same,SPOT peptide array binding signal intensity,CaSla1-D3,≤ 0
same,SPOT peptide array binding signal intensity,ScAbp1,19
same,SPOT peptide array binding signal intensity,ScBbc1,5.75
same,SPOT peptide array binding signal intensity,ScBem1-D1,2
same,SPOT peptide array binding signal intensity,ScBzz1-D1,5.5
same,SPOT peptide array binding signal intensity,ScBzz1-D2,2.5
same,SPOT peptide array binding signal intensity,ScCyk3,311
same,SPOT peptide array binding signal intensity,ScFus1,224
same,SPOT peptide array binding signal intensity,ScHof1,≤ 0
same,SPOT peptide array binding signal intensity,ScHse1,2010
same,SPOT peptide array binding signal intensity,ScLsb1,≤ 0
same,SPOT peptide array binding signal intensity,ScLsb2,7.5
same,SPOT peptide array binding signal intensity,ScLsb3,54
same,SPOT peptide array binding signal intensity,ScLsb4,≤ 0
same,SPOT peptide array binding signal intensity,ScMyo3,3
same,SPOT peptide array binding signal intensity,ScMyo5,1.5
same,SPOT peptide array binding signal intensity,ScNbp2,230
same,SPOT peptide array binding signal intensity,ScPex13,1
same,SPOT peptide array binding signal intensity,ScRvs167,7.67
same,SPOT peptide array binding signal intensity,ScSho1,512
same,SPOT peptide array binding signal intensity,ScSla1-D1-D2,56.5
same,SPOT peptide array binding signal intensity,ScSla1-D3,≤ 0
same,SPOT peptide array binding signal intensity,SpAbp1-D1,420
same,SPOT peptide array binding signal intensity,SpBbc1,≤ 0
same,SPOT peptide array binding signal intensity,SpBzz1-D1,27
same,SPOT peptide array binding signal intensity,SpBzz1-D2,≤ 0
same,SPOT peptide array binding signal intensity,SpCyk3,3
same,SPOT peptide array binding signal intensity,SpHof1,54
same,SPOT peptide array binding signal intensity,SpHof1-2,2.75
same,SPOT peptide array binding signal intensity,SpHof1-3,586
same,SPOT peptide array binding signal intensity,SpHse1,844
same,SPOT peptide array binding signal intensity,SpLsb1,0.5
same,SPOT peptide array binding signal intensity,SpLsb4,8.5
same,SPOT peptide array binding signal intensity,SpMyo1,2.5
same,SPOT peptide array binding signal intensity,SpNbp2,418
same,SPOT peptide array binding signal intensity,SpPex13,6.5
same,SPOT peptide array binding signal intensity,SpRvs167,≤ 0
same,SPOT peptide array binding signal intensity,SpSla1-D1-D2,≤ 0
same,SPOT peptide array binding signal intensity,SpSla1-D3,4
RKLRTVPGVPLIHLT,SPOT peptide array binding signal intensity,AgAbp1,13
same,SPOT peptide array binding signal intensity,AgBbc1,40.8
same,SPOT peptide array binding signal intensity,AgBem1-D1,41
same,SPOT peptide array binding signal intensity,AgBzz1-D1,8
same,SPOT peptide array binding signal intensity,AgBzz1-D2,16
same,SPOT peptide array binding signal intensity,AgCyk3,0.5
same,SPOT peptide array binding signal intensity,AgFus1,53.5
same,SPOT peptide array binding signal intensity,AgHof1,34.5
same,SPOT peptide array binding signal intensity,AgHse1,19.5
same,SPOT peptide array binding signal intensity,AgLsb1,2
same,SPOT peptide array binding signal intensity,AgLsb4,18
same,SPOT peptide array binding signal intensity,AgMyo5,≤ 0
same,SPOT peptide array binding signal intensity,AgNbp2,934
same,SPOT peptide array binding signal intensity,AgRvs167,2
same,SPOT peptide array binding signal intensity,AgSho1,≤ 0
same,SPOT peptide array binding signal intensity,AgSla1-D1-D2,≤ 0
same,SPOT peptide array binding signal intensity,AgSla1-D3,0.25
same,SPOT peptide array binding signal intensity,CaAbp1-D1,224
same,SPOT peptide array binding signal intensity,CaAbp1-D2,83
same,SPOT peptide array binding signal intensity,CaBbc1,171
same,SPOT peptide array binding signal intensity,CaBem1-D1,1
same,SPOT peptide array binding signal intensity,CaBzz1-D1,104
same,SPOT peptide array binding signal intensity,CaBzz1-D2,90
same,SPOT peptide array binding signal intensity,CaCyk3,17
same,SPOT peptide array binding signal intensity,CaFus1,147
same,SPOT peptide array binding signal intensity,CaHof1,0.5
same,SPOT peptide array binding signal intensity,CaHse1,1.25
same,SPOT peptide array binding signal intensity,CaLsb1,≤ 0
same,SPOT peptide array binding signal intensity,CaLsb4,73
same,SPOT peptide array binding signal intensity,CaMyo5,0.25
same,SPOT peptide array binding signal intensity,CaNbp2,281
same,SPOT peptide array binding signal intensity,CaRvs167,24.3
same,SPOT peptide array binding signal intensity,CaRvs167-3,7.25
same,SPOT peptide array binding signal intensity,CaSho1,3.5
same,SPOT peptide array binding signal intensity,CaSla1-D1-D2,20
same,SPOT peptide array binding signal intensity,CaSla1-D3,≤ 0
same,SPOT peptide array binding signal intensity,ScAbp1,14
same,SPOT peptide array binding signal intensity,ScBbc1,21
same,SPOT peptide array binding signal intensity,ScBem1-D1,27.5
same,SPOT peptide array binding signal intensity,ScBzz1-D1,10
same,SPOT peptide array binding signal intensity,ScBzz1-D2,1.5
same,SPOT peptide array binding signal intensity,ScCyk3,9
same,SPOT peptide array binding signal intensity,ScFus1,37
same,SPOT peptide array binding signal intensity,ScHof1,1
same,SPOT peptide array binding signal intensity,ScHse1,178
same,SPOT peptide array binding signal intensity,ScLsb1,1.5
same,SPOT peptide array binding signal intensity,ScLsb2,2
same,SPOT peptide array binding signal intensity,ScLsb3,1030
same,SPOT peptide array binding signal intensity,ScLsb4,22
same,SPOT peptide array binding signal intensity,ScMyo3,≤ 0
same,SPOT peptide array binding signal intensity,ScMyo5,2
same,SPOT peptide array binding signal intensity,ScNbp2,1190
same,SPOT peptide array binding signal intensity,ScPex13,59.5
same,SPOT peptide array binding signal intensity,ScRvs167,1390
same,SPOT peptide array binding signal intensity,ScSho1,110
same,SPOT peptide array binding signal intensity,ScSla1-D1-D2,73
same,SPOT peptide array binding signal intensity,ScSla1-D3,23.5
same,SPOT peptide array binding signal intensity,SpAbp1-D1,17.5
same,SPOT peptide array binding signal intensity,SpBbc1,≤ 0
same,SPOT peptide array binding signal intensity,SpBzz1-D1,71.5
same,SPOT peptide array binding signal intensity,SpBzz1-D2,≤ 0
same,SPOT peptide array binding signal intensity,SpCyk3,≤ 0
same,SPOT peptide array binding signal intensity,SpHof1,22.8
same,SPOT peptide array binding signal intensity,SpHof1-2,2
same,SPOT peptide array binding signal intensity,SpHof1-3,229
same,SPOT peptide array binding signal intensity,SpHse1,68.8
same,SPOT peptide array binding signal intensity,SpLsb1,3.25
same,SPOT peptide array binding signal intensity,SpLsb4,369
same,SPOT peptide array binding signal intensity,SpMyo1,2.75
same,SPOT peptide array binding signal intensity,SpNbp2,7.5
same,SPOT peptide array binding signal intensity,SpPex13,≤ 0
same,SPOT peptide array binding signal intensity,SpRvs167,616
same,SPOT peptide array binding signal intensity,SpSla1-D1-D2,1
same,SPOT peptide array binding signal intensity,SpSla1-D3,≤ 0

# From the supplement of paper PMC4466140
